Screens from PubChem.
Only some compounds are listed: those with a hit (about 6.6% of all), similar ones and a draw of the others.
CSC inhib – blocks cancer stem cells; cancer stem cell-like cells viability, luminescence; inhibition, % at 7.5 µM; 300,000 compounds, 1.1% hits; in the data active = inhibition above about 75%; inconclusive = no clear call, values can overlap the other calls; tested in HMLE shEcad cells
Beta cell apopt – blocks beta cell apoptosis; 300,000 compounds, 0.8% hits; protection from apoptosis, % (test concentration not listed); INS-1E cytokine-induced death, ATP luminescence, 48 h; percent of positive-control rescue, neutral wells zero;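 active = Every replicate reaches about 75%, or at least half do and their mean reaches it too, limit read from the data; inconclusive = At least half of replicates reach the limit but their mean does not; inactive = Under half of replicates reach the limit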;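 note: 0% = cytokine-treated negative control wells and 100% = positive control rescue; higher means more ATP so stronger rescue from cytokine killing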
NR3A LBD binder – modulators (binders) of human NR3A ligand-binding domain | NR3A LBD differential scanning fluorimetry, Tm shift; 0% = protein alone, 100% = glycine-bound protein | Tm shift relative to glycine control, % at 25 µM | 340,000 compounds, 2.5% hits;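 active = melting temperature shift of at least 10% of the positive control shift, at one fixed dose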
Mdm2 MdmX PPI – human Mdm2/MdmX binding inhibition | SaOS-2 split-luciferase Mdm2/MdmX complementation, luminescence | O15151+Q00987 | AID 485346 | inhibition, % at 8 µM | 330,000 compounds, 3% hits;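 active = inhibition of at least 50% at 8 µM in the primary screen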
Target sequence (O15151 whole entry, looked up): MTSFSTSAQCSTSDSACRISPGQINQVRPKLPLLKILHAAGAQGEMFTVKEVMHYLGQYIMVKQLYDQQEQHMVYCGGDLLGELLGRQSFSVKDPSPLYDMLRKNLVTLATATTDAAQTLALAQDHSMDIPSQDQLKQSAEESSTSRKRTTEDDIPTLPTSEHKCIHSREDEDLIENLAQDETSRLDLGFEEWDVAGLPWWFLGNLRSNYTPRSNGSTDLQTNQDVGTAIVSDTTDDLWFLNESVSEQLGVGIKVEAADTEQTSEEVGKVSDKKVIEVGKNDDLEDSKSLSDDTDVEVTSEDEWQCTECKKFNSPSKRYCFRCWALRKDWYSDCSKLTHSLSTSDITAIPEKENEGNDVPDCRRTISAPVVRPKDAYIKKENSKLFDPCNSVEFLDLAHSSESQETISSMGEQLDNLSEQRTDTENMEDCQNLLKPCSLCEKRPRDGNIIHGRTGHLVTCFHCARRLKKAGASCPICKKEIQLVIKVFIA
Target sequence (Q00987 whole entry, looked up): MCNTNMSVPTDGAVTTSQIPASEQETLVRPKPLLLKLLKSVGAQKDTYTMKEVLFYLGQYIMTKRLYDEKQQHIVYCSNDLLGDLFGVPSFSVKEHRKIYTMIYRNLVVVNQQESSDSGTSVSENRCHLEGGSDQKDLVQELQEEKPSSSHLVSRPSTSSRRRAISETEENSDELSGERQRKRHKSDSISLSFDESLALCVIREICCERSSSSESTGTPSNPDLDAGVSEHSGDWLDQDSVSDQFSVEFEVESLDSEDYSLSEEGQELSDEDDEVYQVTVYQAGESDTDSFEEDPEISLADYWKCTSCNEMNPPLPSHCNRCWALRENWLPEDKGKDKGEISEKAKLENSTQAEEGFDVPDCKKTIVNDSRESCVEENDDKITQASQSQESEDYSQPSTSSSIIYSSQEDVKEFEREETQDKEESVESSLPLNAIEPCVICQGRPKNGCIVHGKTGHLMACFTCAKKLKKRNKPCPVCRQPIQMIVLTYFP
MPTP inh – inhibitors of mitochondrial permeability transition pore; isolated mouse mitochondria, Ca2+ swelling absorbance, 30 min; inhibition, % at 10 µM; 360,000 compounds, 1.4% hits; AID 602449;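 active = inhibition of 50% or more, scaled per plate between neutral and stimulator controls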;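 note: 0% = DMSO wells given calcium and 100% = 1 mM EGTA wells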
Gli-Sufu antag – Gli-Sufu pathway antagonism; AID 588413; Sufu-KO-LIGHT fibroblasts, Gli luciferase reporter luminescence; 340,000 compounds, 0.74% hits; inhibition, % at 5 µM;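 active = inhibition above about 55%, limit read from the data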;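 note: 0% = DMSO-treated cells and 100% = wells with medium but no cells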
Mdm2 MdmX conf – human Mdm2/MdmX binding inhibition, confirmed | shares compounds with Mdm2 MdmX PPI | luminescent assay | inhibition, % at 8 µM | 10,000 compounds, 55% hits; in the data active = inhibition above about 40%
FLuc counter – inhibits full-length luciferase, flagging false Mdm2/MdmX hits; shares compounds with Mdm2 MdmX PPI; SaOS-2 full-length luciferase counterscreen, luminescence; inhibition, % at 8 µM; 6,200 compounds, 77% hits; AID 504607;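 active = mean inhibition at 8 µM reaching about 37%, which flags the compound as non-specific, limit read from the data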;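 note: p53-null SaOS-2 cells with luciferase driven by a doxycycline-inducible promoter; compound on cells about two nights before reading with doxycycline added after day one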
Gli antag conf – Gli-SUFU antagonism confirmation, single concentration | shares compounds with Gli-Sufu antag | Sufu-KO-LIGHT cells, Gli luciferase reporter, luminescence | AID 602428 | 2,500 compounds, 40% hits | inhibition, % at 5 µM;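 active = mean inhibition at 5 µM reaching about 45%, limit read from the data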;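 note: plate controls were DMSO-treated cells for no effect and wells lacking cells for full effect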
Gli cytotox – counter-screen for Gli-SUFU antagonists: cytotoxicity. 2,500 compounds, 32% hits. cytotoxicity, % at 5 µM. Sufu-KO-LIGHT cells cytotoxicity, ATP luminescence. shares compounds with Gli-Sufu antag;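 active = mean cytotoxicity at 5 µM above about 25%, limit read from the data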;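 note: cells exposed to compound overnight for roughly 16 to 18 hours; plate controls were DMSO wells with cells for no effect and medium without cells for full effect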
Wnt3a counter – counter-screen for Gli-SUFU antagonists: Wnt3a reporter inhibition. shares compounds with Gli-Sufu antag. Wnt-LIGHT cells, Wnt3a-driven luciferase reporter, luminescence. inhibition, % at 6.25 µM. 2,500 compounds, 20% hits. AID 651995;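 active = mean inhibition above about 25%, limit read from the data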
MPTP counter – Rhodamine 123 counter-screen of mitochondrial pore hits | shares compounds with MPTP inh | isolated mitochondria, membrane potential, Rhodamine 123 fluorescence | inhibition, % at 10 µM | 5,000 compounds, 78% hits; in the data active = inhibition above about 22%;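 note: 0% = DMSO vehicle and 100% = positive control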
MPTP abs DR – dose response confirmation of mitochondrial permeability transition pore inhibitors; 780 compounds, 58% hits; isolated mitochondria swelling, absorbance; IC50, µM; AID 651561; shares compounds with MPTP inh; in the data active = IC50 below about 20 µM
MPTP counter DR – MPTP inhibitor counter-screen activity, dose response; shares compounds with MPTP inh; isolated mitochondria counterscreen, fluorescence read-out; IC50, µM; 780 compounds, 49% hits; AID 651564; in the data active = IC50 below about 80 µM
The depositor's hits bear a star; i = inactive; ? = inconclusive; / = no result shown.

SMILES	CSC inhib	Beta cell apopt	NR3A LBD binder	Mdm2 MdmX PPI	MPTP inh	Gli-Sufu antag	Mdm2 MdmX conf	FLuc counter	MPTP counter	others
C=C(C)COc1ccc(-c2ncnc(C(F)(F)F)c2-c2ccccc2)c(O)c1	42	5	-3	30	1	-8	/	/	/
COC(=O)[C@@]12C[C@@H](CC(=O)N3CCN(C(=O)C4CC4)CC3)C(=O)N(Cc3ccc4c(c3)OCO4)C1=CCC(C)(C)C2	/	/	/	/	-1	/	/	/	/
COc1ccc(-c2nc(-c3ccccc3)c(-c3cc([N+](=O)[O-])ccc3C)[nH]2)cc1OC	33	7	-4	19	0	15	/	/	/
Cc1c(C(=O)Nc2nonc2-c2ccc(F)cc2)oc2ccc(F)cc12	?	-1	6	86*	81*	-17	76*	52*	84*
O=C(CCc1nc(-c2ccccc2F)no1)Nc1ccc(Oc2ccccc2)cc1	57	1	2	61*	107*	31	23	52*	94*
OCCN1CCN(C2Cc3cc(Cl)ccc3Sc3ccc(Cl)cc32)CC1 (centres undefined) (tested in a mixture with another compound)	/	101*	-1	59*	84*	4	30	/	-11
COc1ccccc1N1CCN(S(=O)(=O)CCNC(=O)c2cccs2)CC1	/	/	/	/	-1	/	/	/	/
O=C(Nc1ccc(F)c(Cl)c1)Nc1csc2ccccc12	77*	83*	39*	94*	76*	-13	58*	35	68*
COc1cc2c(cc1OC)CN1CCc3cc(OC)c(OC)cc3C1C2 (centres undefined)	/	/	/	/	-1	/	/	/	/
C=CCc1cccc(/C=N/NC(=O)C(C)Nc2ccc(C)cc2)c1O (centres undefined)	50	72	7	70*	80*	-3	67*	42*	62*
CC1CC(C)CN(Cc2nc(N)nc(Nc3ccc4ccccc4c3)n2)C1 (centres undefined)	56	17	-2	62*	63*	-4	67*	57*	-11	MPTP abs DR=>100;MPTP counter DR=>80
COc1ccc(/C=C2\COc3ccccc3C2=O)cc1OC	24	-1	0	11	1	-6	/	/	/
COc1ccccc1N(Cc1ccccc1)S(=O)(=O)c1cccc(C(=O)NC2CC(C)(C)NC(C)(C)C2)c1	17	13	0	97*	84*	15	64*	72*	-18	MPTP abs DR=7.6*;MPTP counter DR=>80
Cc1ccc(-n2nc3c(=O)n(CC(=O)NCc4ccccc4)nc(C)c3c2C)cc1	-10	/	0	3	0	5	/	/	/
CC(C)C[C@H]1CN([C@@H](Cc2ccc(O)cc2)CN2CCC[C@@H]2CN2C(=S)NC[C@@H]2Cc2ccccc2)C(=S)N1CC1CCCCCC1	/	/	/	/	0	/	/	/	/
COc1ccc(N2CC(C(=O)NCc3n[nH]c(=O)c4ccccc34)CC2=O)cc1 (centres undefined)	/	/	1	13	-1	11	/	/	/
CNC(=O)c1cnc(-c2ccccc2)nc1-c1ccccc1	-13	-9	0	27	-1	-36	/	/	/
CC(C)(C)c1ccc(C2CC2C(=O)N/N=C\c2ccc[nH]2)cc1 (centres undefined)	0	109*	-3	84*	105*	88*	73*	31	98*	Gli antag conf=92*;Gli cytotox=3;Wnt3a counter=43*
O=C1C(=O)c2ccccc2C(O)=C1C1CCC(c2ccc(Cl)cc2)CC1 (centres undefined)	45	12	1	90*	102*	-2	27	/	93*
O=C(Nc1ccc(C(O)(C(F)(F)F)C(F)(F)F)cc1)c1ccc(Cl)c([N+](=O)[O-])c1	87*	47	13*	55*	83*	-8	28	/	67*
CN1CC2=Cc3ccccc3OC23Oc2ccccc2C=C3C1	54	/	-2	59*	65*	6	25	/	-6	MPTP abs DR=i;MPTP counter DR=>80
O=C(CN1C(=O)S/C(=C\c2ccc(-c3cc(C(=O)O)ccc3Cl)o2)C1=O)Nc1ccc2c(c1)OCO2	-14	-1	/	-8	0	/	/	/	/
O=C(Cc1nc2ccccc2[nH]1)c1cccc([N+](=O)[O-])c1	91*	59	-1	87*	91*	1	77*	39*	79*
CCCCNc1c(-c2ccc(-c3ccc(OC)cc3)c(OC)c2)nc2ccccn12	/	/	-7	1	2	-20	/	/	/
Cc1cc2cc(CCNC(=O)C(C)C)c(=O)[nH]c2cc1C	-6	/	-1	8	-2	-10	/	/	/
SMILES	CSC inhib	Beta cell apopt	NR3A LBD binder	Mdm2 MdmX PPI	MPTP inh	Gli-Sufu antag	Mdm2 MdmX conf	FLuc counter	MPTP counter	others
COc1ccc(CN2C(=O)c3ccccc3C(/C=N\OCc3ccc(C)cc3)C2=O)cc1 (centres undefined)	15	/	5	-6	6	-2	/	/	/
COCC(C)N=C1NN=C(c2ccc(NC(C)=O)cc2)CS1 (centres undefined)	0	-5	0	5	2	-22	/	/	/
COc1ccc(-c2csc(NC(=O)C3CCN(c4ncnc5sc(C)c(C)c45)CC3)n2)cc1OC	27	112*	1	68*	88*	72*	68*	45*	65*
CC(/C=N/NC(=O)c1cc(-c2ccccc2)nc2ccccc12)=C\c1ccco1	-18	22	1	42	0	6	/	/	/
Cc1ccc2sc(N(CCCN(C)C)C(=O)c3ccc(S(=O)(=O)N(C)Cc4ccccc4)cc3)nc2c1C	-7	/	2	100*	71*	30	49*	46*	-10
S=C(NCc1cccs1)Nc1cc(Cl)cc(Cl)c1	61	9	12*	61*	90*	3	19	/	78*
N#CC(c1cccc(Cl)c1)c1ccc2c(C(F)(F)F)cc(C(F)(F)F)nc2n1 (centres undefined)	107*	114*	-1	98*	114*	88*	94*	57*	90*
CC(C)C[C@@H]1COc2cc(N(C)CCO)ccc2S(=O)(=O)N1	/	/	/	/	-3	/	/	/	/
